{
  "source": "ChEMBL document CHEMBL3988442",
  "about": "“University of Dundee, Small-Polar-MMV Screening Library” (2021)",
  "data": [
    {"target": "T1, Arginase-2, mitochondrial (Homo sapiens) (UniProt P78540)", "T1 sequence (whole entry)": "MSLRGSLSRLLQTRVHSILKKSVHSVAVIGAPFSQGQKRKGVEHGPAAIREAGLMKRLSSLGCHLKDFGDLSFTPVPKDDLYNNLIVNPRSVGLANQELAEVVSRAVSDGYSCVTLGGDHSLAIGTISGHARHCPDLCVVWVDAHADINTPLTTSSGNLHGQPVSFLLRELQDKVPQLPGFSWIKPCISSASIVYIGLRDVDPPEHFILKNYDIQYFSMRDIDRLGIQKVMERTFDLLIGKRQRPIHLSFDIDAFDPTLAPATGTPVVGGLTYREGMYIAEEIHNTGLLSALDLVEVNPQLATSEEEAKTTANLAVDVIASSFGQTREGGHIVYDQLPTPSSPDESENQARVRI", "experiment": "in vitro enzyme assay to detect the production of urea directly proportional to the activity of Arginase II", "format": "functional", "design": "scale not given: in the data most compounds retested in dose-response had high values", "details": "30 µM", "units": {"Percent Effect": "%"}, "values": [
      {"smiles": "Cc1noc(C)c1CN1C[C@@H](N(C)Cc2ccco2)[C@H]2OCCC[C@H]21", "Percent Effect": 7.03},
      {"smiles": "CCn1c(NCc2ccccc2)nc2c(C)nn(C)c2c1=O", "Percent Effect": 8.11},
      {"smiles": "COc1ccc(CNCc2nnc3n2CC(C(F)(F)F)CC3)cc1", "note": "(centres undefined)", "Percent Effect": 9.19},
      {"smiles": "O=C(COC1CCCC1)N1CCCC1c1noc(C2CC2)n1", "note": "(centres undefined)", "Percent Effect": 5.95},
      {"smiles": "CC(C)[C@H](NC(=O)Cn1nc2c(cc1=O)CCCC2)C(=O)O", "Percent Effect": 13.5},
      {"smiles": "CN(CC(=O)N1CCCC1c1noc(C2CC2)n1)S(C)(=O)=O", "note": "(centres undefined)", "Percent Effect": 3.78},
      {"smiles": "Cc1ccc(CCNC(=O)N2CCC(Cc3cnn(C)c3)C2)cn1", "note": "(centres undefined)", "Percent Effect": 7.03},
      {"smiles": "O=c1[nH]c2c(c(=O)n1C1CCCCC1)CCC2NCc1ccccc1", "note": "(centres undefined)", "Percent Effect": 9.19},
      {"smiles": "CCCS(=O)(=O)CC(=O)N1CCCC1c1noc(C2CC2)n1", "note": "(centres undefined)", "Percent Effect": 7.03},
      {"smiles": "CN(C)C1CCCN(C(=O)CCc2csc(N)n2)CC1", "note": "(centres undefined)", "Percent Effect": 1.62},
      {"smiles": "CC(C)C(NC(=O)Cn1nc2c(cc1=O)CCCC2)C(=O)O", "note": "(centres undefined)", "Percent Effect": 7.03},
      {"smiles": "CN(CC(=O)N1CCCC1c1noc(C2CC2)n1)C1CC1", "note": "(centres undefined)", "Percent Effect": 5.95},
      {"smiles": "COc1ccc(-c2nc(CN3CC(n4cccn4)C3)no2)cc1", "Percent Effect": 0.54},
      {"smiles": "O=C(Cn1ccc2c(Cl)cccc21)N1CCCC1", "Percent Effect": 8.11},
      {"smiles": "CCn1c(NCc2ccc(OC)cc2)nc2c(C)nn(C)c2c1=O", "Percent Effect": -4.87},
      {"smiles": "CN(Cc1ccco1)[C@@H]1CN(Cc2ccc(F)cc2)[C@@H]2CCCO[C@H]12", "Percent Effect": 2.7},
      {"smiles": "CN(Cc1ccco1)[C@@H]1CN(CC2CCOCC2)[C@@H]2CCCO[C@H]12", "Percent Effect": 4.87},
      {"smiles": "CC(C)(C)OC(=O)Cn1cccc(S(=O)(=O)N2CCCCCC2)c1=O", "Percent Effect": 5.95},
      {"smiles": "COc1ccc(C(=O)N2C[C@@H](C(=O)O)[C@H](c3ccccc3)C2)c(O)c1", "Percent Effect": 9.19}
    ]}
  ]
}
